Screens deposited in PubChem BioAssay by National Center for Advancing Translational Sciences (NCATS).
Shown are actives, neighbours in structure and some others; about 19% of the full set was active somewhere.
HepG2 tox: counter-screen for TGF-b inhibitors: cytotoxicity in HepG2 cells | 0.76% of 410,000 active | Potency, µM (titrated, usually from 46.1 µM), for the others: at the highest dose activity change, negative = cytotoxicity, usual class: cytotoxic | HepG2 CAGA-GFP viability, ATP luminescence, 18 h; further: potency means the concentration at half of the fitted maximal effect
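CellTiter-Glo luminescence gave cytotoxicity after 18 hours at 37 degrees C. The cells were HepG2 CAGA-GFP in 1% FBS DMEM, stimulated with 500 pg/mL TGF-beta after compound addition. %Activity was normalised to no-cell wells (complete cell-killing) and DMSO (no toxicity), and curves were fitted and classified.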
DT40 TDP1 no CPT: qHTS for Inhibitors of human tyrosyl-DNA phosphodiesterase 1 (TDP1): qHTS in cells in absence of CPT; DT40 Tdp1-/- hTDP1 cells, no CPT, ATP luminescence, 48 h; Potency, µM (doses to about 46.2 µM), inactives show top-dose activity change, negative = growth inhibition, most hits filed as inhibitors; 15% of 420,000 active; AID 686978, 2013; further: potency means the concentration at half of the fitted maximal effect; on the % scale 0 is the no-effect control and ±100 the full control effect; nearly all actives have a fitted effect of over 55% in size
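Chicken DT40 Tdp1-/- cells stably complemented with human TDP1 were seeded at 400 cells/well with DMSO in place of 20 nM camptothecin. After compound pinning, cells grew at least 48 hr at 37 °C; viability read by CellTiter-Glo luminescence.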
TGFb inhibitor: TGF-b pathway inhibition; AID 588855; Potency, µM (doses to about 46.1 µM), without a hit: at the top dose activity, negative = inhibition, actives largely listed as inhibitors; 1.2% of 410,000 active; HepG2 CAGA-GFP TGF-b/SMAD3 reporter, GFP fluorescence, 18 h; TGF-beta stimulated, 500 pg/mL final; further: potency means the concentration at half of the fitted maximal effect; on the % scale 0 is the no-effect control and ±100 the full control effect; nearly all actives have a fitted effect of over 65% in size
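Using HEPG2 CAGA-GFP reporter cells at 1000 cells/well, we pinned test compounds, stimulated with recombinant TGF-beta (500 pg/mL final) and measured total well GFP after 18 h.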
DT40 TDP1 CPT: growth inhibition of DT40 Tdp1-/-;hTDP1 cells with camptothecin (screen for TDP1 inhibitors) | chicken DT40 Tdp1-/-;hTDP1 cells + 20 nM CPT, ATP luminescence, 48 h | Potency, µM (doses to about 46.2 µM), for inactives: top-dose activity change, negative = growth inhibition, actives largely listed as inhibitors | 12% of 420,000 active | AID 686979; further: potency means the concentration at half of the fitted maximal effect; on the % scale 0 is the no-effect control and ±100 the full control effect; nearly all actives have a fitted effect of over 55% in size
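Chicken DT40 Tdp1-/- cells stably complemented with human TDP1 were seeded at 400 cells/well in medium containing 20 nM camptothecin, exposed to pin-transferred compounds, and grown at 37 °C for at least 48 hr. Viability was read as ATP luminescence.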
IL-1B inflam inh: blocks inflammasome-driven IL-1 beta release; AID 743279; THP-1 LPS/ATP IL-1B secretion, AlphaLISA, 16 h; hits give low values; activity change, % at 57.5 µM; 4.7% of 360,000 active; in the data active means activity change below about -50%; inconclusive means mostly about -30% to -49%; further: on the % scale 0 is the no-effect control and ±100 the full control effect
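THP-1 cells pretreated 1 hr with compounds (up to 57.5 uM final), then stimulated with LPS (250 ng/mL final) plus ATP (1.25 mM final); secreted IL-1B measured by AlphaLISA after 16 hr, decreased signal indicating inhibition.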
ASM inhibitor: inhibitors of human secretory acid sphingomyelinase; 0.006% of 340,000 active; AID 504937; Potency, µM (highest dose often 57.5 µM), for the others: at the top dose activity change, negative = inhibition, hits mostly inhibitors; P17405; placental ASM, HMU-PC fluorogenic substrate, 60 min; further: potency means the concentration at half of the fitted maximal effect
Target sequence (P17405 47-631 limits assumed): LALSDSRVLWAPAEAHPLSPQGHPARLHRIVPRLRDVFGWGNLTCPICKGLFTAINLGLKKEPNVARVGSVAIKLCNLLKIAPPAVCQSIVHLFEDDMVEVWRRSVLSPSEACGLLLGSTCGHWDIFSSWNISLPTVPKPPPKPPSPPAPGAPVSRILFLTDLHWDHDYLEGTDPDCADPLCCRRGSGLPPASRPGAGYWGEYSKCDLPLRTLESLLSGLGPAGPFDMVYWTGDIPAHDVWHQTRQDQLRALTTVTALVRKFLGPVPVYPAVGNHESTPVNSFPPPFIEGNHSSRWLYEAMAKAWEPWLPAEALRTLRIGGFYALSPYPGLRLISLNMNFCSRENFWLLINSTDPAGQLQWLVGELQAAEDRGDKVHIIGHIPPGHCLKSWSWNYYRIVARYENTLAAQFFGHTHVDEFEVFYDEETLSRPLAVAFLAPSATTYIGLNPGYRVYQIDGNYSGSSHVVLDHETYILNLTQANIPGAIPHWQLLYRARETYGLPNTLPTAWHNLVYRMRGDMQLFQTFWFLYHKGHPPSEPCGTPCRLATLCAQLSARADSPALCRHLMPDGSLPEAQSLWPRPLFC
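Steps: dispense placental human ASM, pin compound, wait 10 min at room temperature, add HMU-PC0 substrate at 9 uM final, incubate 60 min at 37 °C, add stop solution raising pH to 10, read fluorescence.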
* marks the source's active call; other numbers are inactive results; [ ] = dose if it differs, or a comment. Unless noted, the call rests on the fitted dose curve; in most records, active means well fitted curve in the direction sought with a large enough effect; inconclusive means small, poorly fitted or top-dose-only effect, or another doubt; inactive means no such curve, though single readings can be large; an effect the other way counts as inactive or inconclusive.

`O=C(CCNS(=O)(=O)c1ccc(Cl)cc1)N1CCN(Cc2ccccc2)CC1` gave HepG2 tox -22%, DT40 TDP1 no CPT -17%, TGFb inhibitor -26%, DT40 TDP1 CPT -24%, IL-1B inflam inh -2 and ASM inhibitor 4%.
`CCCCCC(=O)N1C[C@@H](O)[C@H](n2cc(C3CC3)nn2)C[C@@H]1c1ccccc1` gave HepG2 tox -17%, DT40 TDP1 no CPT 16µM*, TGFb inhibitor 9%, DT40 TDP1 CPT inconclusive and IL-1B inflam inh 45.
For CN(CC(=O)NCc1ccccc1Cl)S(=O)(=O)c1ccc2c(c1)c(=O)n(C)c(=O)n2C the results were HepG2 tox 10%, DT40 TDP1 no CPT -3%, TGFb inhibitor -5% and DT40 TDP1 CPT -7%.
For Oc1cc(NCCc2cccnc2)cc2cccnc12 the results were HepG2 tox 11µM*, TGFb inhibitor inconclusive and ASM inhibitor 25%.
For CCC(C)CCCCCCCCCCC(=O)O (stereo not given) the results were HepG2 tox -4%, DT40 TDP1 no CPT -13%, TGFb inhibitor -5%, DT40 TDP1 CPT -9%, IL-1B inflam inh 8 and ASM inhibitor 0%.
`CCN1C(=O)CSc2ccc(C(=O)NC3CCCCC3)cc21` gave HepG2 tox -2%, DT40 TDP1 no CPT 20µM*, TGFb inhibitor 2%, DT40 TDP1 CPT 35µM*, IL-1B inflam inh 12 and ASM inhibitor -2%.
CCC(C)n1c(SCC(=O)Nc2ccccc2C(=O)OC)nc2ccsc2c1=O (stereo not given) was read as HepG2 tox -12%, DT40 TDP1 no CPT 18µM*, TGFb inhibitor 0% and DT40 TDP1 CPT 16µM*.
`CSc1nc(NCCN(C)C)c2sc3nc(-c4ccco4)c4c(c3c2n1)CCC4` gave HepG2 tox -102%, DT40 TDP1 no CPT 12µM*, TGFb inhibitor inconclusive, DT40 TDP1 CPT 6.5µM*, IL-1B inflam inh -101* and ASM inhibitor 4%.
Screening COc1ccc2nc(NC(=O)Nc3cccc4ccccc34)sc2c1 returned HepG2 tox -33%, DT40 TDP1 no CPT 18µM*, TGFb inhibitor -21%, DT40 TDP1 CPT inconclusive, IL-1B inflam inh 9 and ASM inhibitor 0%.
For Cc1nn(-c2ccccc2)c2nc(C(F)F)cc(C(F)F)c12 the results were HepG2 tox -7%, DT40 TDP1 no CPT -15%, TGFb inhibitor -2%, DT40 TDP1 CPT -18%, IL-1B inflam inh -14 and ASM inhibitor 26%.
For CCN(CC)C1Oc2cc3c(cc2C(c2cc(OC)c(O)c(OC)c2)C1C)OCO3 (stereo not given) the results were HepG2 tox 9%, DT40 TDP1 no CPT inconclusive, TGFb inhibitor 0%, DT40 TDP1 CPT inconclusive, IL-1B inflam inh 27 and ASM inhibitor 0%.
`COc1cc(O)c(C(=O)/C=C/c2ccccc2)c(OC)c1` gave HepG2 tox -52%, DT40 TDP1 no CPT 18µM*, TGFb inhibitor inconclusive, DT40 TDP1 CPT 15µM*, IL-1B inflam inh -106* and ASM inhibitor 28%.
Screening CC(C)(C)OC(=O)N(Cc1ccccc1)Cc1ccccc1OCc1ccc(NC(=O)C2CCC2)cc1 returned HepG2 tox -15%, DT40 TDP1 no CPT inconclusive, TGFb inhibitor 5%, DT40 TDP1 CPT 18µM*, IL-1B inflam inh -68* and ASM inhibitor -2%.
CCc1nc2ccc(C(=O)NCCNC(C)=O)cn2c1N(CCC(C)C)CCN(C)C was read as HepG2 tox -9%, DT40 TDP1 no CPT -1%, TGFb inhibitor 15%, DT40 TDP1 CPT -7% and IL-1B inflam inh -11.
COCCNc1nc(NC(C)C)nc2ccsc12 was read as HepG2 tox -7%, DT40 TDP1 no CPT -22%, TGFb inhibitor -16%, DT40 TDP1 CPT -30% and IL-1B inflam inh 0.
`CCc1cc2c(COC(=O)c3cccc(NS(C)(=O)=O)c3)cc(=O)oc2cc1O` gave HepG2 tox -22%, DT40 TDP1 no CPT 10µM*, TGFb inhibitor -14%, DT40 TDP1 CPT 16µM*, IL-1B inflam inh -13 and ASM inhibitor 302%.
`COc1ccccc1CNC(=O)C12CC3CC(CC(C3)C1)C2` gave HepG2 tox 1%, DT40 TDP1 no CPT inconclusive, TGFb inhibitor -13%, DT40 TDP1 CPT inconclusive, IL-1B inflam inh 12 and ASM inhibitor 4%.
c1ccc(CSc2nnnn2-c2ccccc2)cc1 was read as HepG2 tox 4%, DT40 TDP1 no CPT 0%, TGFb inhibitor 0%, DT40 TDP1 CPT -20%, IL-1B inflam inh inconclusive and ASM inhibitor -1%.
CCCCOC(=O)c1c(N)n(-c2ccc(OC)cc2OC)c2nc3ccccc3nc12 was read as HepG2 tox -8%, DT40 TDP1 no CPT 16µM*, TGFb inhibitor 3% and DT40 TDP1 CPT 12µM*.
`COc1cccc(NC(=O)[C@@H](NC(=O)N2CCn3c2nc2ccccc23)C(C)C)c1` gave HepG2 tox -2%, DT40 TDP1 no CPT 13µM*, TGFb inhibitor inconclusive, DT40 TDP1 CPT -13%, IL-1B inflam inh 5 and ASM inhibitor -21%.
Screening S=C(NCc1ccc2c(c1)OCO2)Nc1ccc2nsnc2c1 returned HepG2 tox -14%, DT40 TDP1 no CPT inconclusive, TGFb inhibitor inconclusive, DT40 TDP1 CPT -12%, IL-1B inflam inh -8 and ASM inhibitor 3%.
Screening O=C(CN1C(=O)C2(SCC(=O)N2c2ccccc2)c2ccccc21)NCCc1ccccc1 (stereo not given) returned HepG2 tox -10% and TGFb inhibitor 11%.
Screening Oc1ccc2ccccc2c1N=Nc1ccccn1 returned HepG2 tox -21%, DT40 TDP1 no CPT 0.58µM*, TGFb inhibitor -46%, DT40 TDP1 CPT 0.65µM*, IL-1B inflam inh 23 and ASM inhibitor -23%.
For FC(F)(F)c1cc(Sc2ccccc2)nc(-c2ccccn2)n1 the results were HepG2 tox -6%, DT40 TDP1 no CPT 15µM*, TGFb inhibitor -13%, DT40 TDP1 CPT inconclusive, IL-1B inflam inh 5 and ASM inhibitor -3%.
